Test results taken from PubChem BioAssay (Tox21).
“And” between values parts separate entries of the source, which are not always exact repeats. Identical values can stand only once. Inconclusive results are not listed. The source made the active and inactive calls. Unless noted, calls come from the whole dose curve; as a rule, active = well fitted curve in the direction sought with a large enough effect in the repeat runs; inconclusive = weak or mixed curves; inactive = no such curve, though single readings can be large; an effect the other way counts as inactive or inconclusive.

Key:
[1] = qHTS assay to identify small molecule agonists of the RXR signaling pathway - cell viability counter screen (AID 1159529); note: series mostly up to about 77 µM; nearly all actives have a fitted effect of over 50% in size
Outline: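 Compounds dissolved in DMSO were pinned onto HEK 293T cells carrying a beta-lactamase reporter under RXR-alpha control and incubated 16 hr. Cytotoxicity was then quantified by CellTiter-Glo luminescence.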

[2] = qHTS assay to identify small molecule antagonists of the retinoid acid receptor (RAR) signaling pathway - cell viability counter screen (AID 1159551); note: nearly all actives have a fitted effect of over 35% in size; note: potency is the fitted concentration of half-maximal effect
Outline: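 C3RL4 cells were seeded overnight at 37 C, then treated with compounds plus 1 uM (final) retinol for 6 h at 37 C. Viability was read as ATP by CellTiter-Glo luminescence after 30 min at room temperature.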

[3] = qHTS assay to identify small molecule antagonists of the retinoic acid receptor (RAR) signaling pathway (AID 1159552; note: nearly all actives have a fitted effect of over 50% in size; note: potency is the fitted concentration of half-maximal effect)
Outline: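 Test chemicals and DMSO controls were pin-transferred onto C3RL4 cells a day after seeding; retinol (1 uM final) followed at once. Luminescent reporter output was quantified after 6 hr of co-incubation and 30 min with detection reagent.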

[4] = qHTS assay to identify small molecule antagonists of the estrogen related receptor (ERR) signaling pathway from Tox21 library - cell viability counter screen (AID 1224834); note: nearly all actives have a fitted effect of over 30% in size; note: potency is the fitted concentration of half-maximal effect
Outline: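 ERR reporter cells were plated 6 h before compound addition, then exposed to test compounds in DMSO for 17.5 h at 37 C. Viability was read as CellTiter-Fluor fluorescence after a 30-minute incubation at 37 C.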

[5] = biological target: Luciferin 4-monooxygenase (Photinus pyralis) (UniProt P08659); experiment: qHTS assay to identify small molecule inhibitors of firefly luciferase (AID 1224835); note: nearly all actives have a fitted effect of over 25% in size; note: potency is the fitted concentration of half-maximal effect
Chain of Luciferin 4-monooxygenase (Photinus pyralis) (P08659 whole entry, looked up): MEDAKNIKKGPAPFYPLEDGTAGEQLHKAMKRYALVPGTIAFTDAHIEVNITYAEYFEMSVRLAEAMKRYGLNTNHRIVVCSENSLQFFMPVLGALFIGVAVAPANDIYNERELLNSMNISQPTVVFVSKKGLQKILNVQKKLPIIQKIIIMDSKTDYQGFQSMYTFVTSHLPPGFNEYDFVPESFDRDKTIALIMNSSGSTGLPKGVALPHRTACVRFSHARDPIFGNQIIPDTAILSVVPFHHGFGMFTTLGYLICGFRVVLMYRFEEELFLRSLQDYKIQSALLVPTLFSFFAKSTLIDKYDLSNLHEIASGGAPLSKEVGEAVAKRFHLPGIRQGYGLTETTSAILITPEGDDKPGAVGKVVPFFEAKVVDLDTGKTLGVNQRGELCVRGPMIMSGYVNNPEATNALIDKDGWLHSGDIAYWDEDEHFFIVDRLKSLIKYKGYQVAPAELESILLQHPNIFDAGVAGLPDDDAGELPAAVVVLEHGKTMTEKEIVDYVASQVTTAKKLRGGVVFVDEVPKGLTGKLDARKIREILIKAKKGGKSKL
Outline: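 Biochemical qHTS: compounds run as interplate titrations against purified firefly enzyme, with D-luciferin and ATP each at its KM concentration. Light output recorded by CCD imaging.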

[6] = qHTS assay to identify small molecule agonists of the constitutive androstane receptor (CAR) signaling pathway - cell viability counter screen (AID 1224836); note: nearly all actives have a fitted effect of over 45% in size; note: potency is the fitted concentration of half-maximal effect
Outline: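 23 h treatment, 37 C, 5% CO2. Cell line: HepG2 stably expressing hCAR with a CYP2B6-2.2kb construct. Co-treatment: PK11195, 0.75 uM final. Read-out: CellTiter-Fluor fluorescence intensity.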

[7] = qHTS assay to identify small molecule antagonists of the constitutive androstane receptor (CAR) signaling pathway - cell viability counter screen (AID 1224837); note: nearly all actives have a fitted effect of over 45% in size; note: potency is the fitted concentration of half-maximal effect
Outline: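 HepG2 cells stably expressing hCAR and a CYP2B6-2.2kb reporter were plated and pre-incubated 4 hr at 37 C/5% CO2, then given compounds at 15 concentrations plus 50 nM CITCO (final). After 23 hr, viability was read by CellTiter-Fluor fluorescence.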

[8] = biological target: Thyrotropin receptor (Homo sapiens) (UniProt P16473); experiment: qHTS assay to identify small molecule agonists of the thyroid stimulating hormone receptor (TSHR) signaling pathway (AID 1224843; calls by dose curve; note: nearly all actives have a fitted effect of over 45% in size; note: potency is the fitted concentration of half-maximal effect)
Chain of Thyrotropin receptor (Homo sapiens) (P16473 whole entry, looked up): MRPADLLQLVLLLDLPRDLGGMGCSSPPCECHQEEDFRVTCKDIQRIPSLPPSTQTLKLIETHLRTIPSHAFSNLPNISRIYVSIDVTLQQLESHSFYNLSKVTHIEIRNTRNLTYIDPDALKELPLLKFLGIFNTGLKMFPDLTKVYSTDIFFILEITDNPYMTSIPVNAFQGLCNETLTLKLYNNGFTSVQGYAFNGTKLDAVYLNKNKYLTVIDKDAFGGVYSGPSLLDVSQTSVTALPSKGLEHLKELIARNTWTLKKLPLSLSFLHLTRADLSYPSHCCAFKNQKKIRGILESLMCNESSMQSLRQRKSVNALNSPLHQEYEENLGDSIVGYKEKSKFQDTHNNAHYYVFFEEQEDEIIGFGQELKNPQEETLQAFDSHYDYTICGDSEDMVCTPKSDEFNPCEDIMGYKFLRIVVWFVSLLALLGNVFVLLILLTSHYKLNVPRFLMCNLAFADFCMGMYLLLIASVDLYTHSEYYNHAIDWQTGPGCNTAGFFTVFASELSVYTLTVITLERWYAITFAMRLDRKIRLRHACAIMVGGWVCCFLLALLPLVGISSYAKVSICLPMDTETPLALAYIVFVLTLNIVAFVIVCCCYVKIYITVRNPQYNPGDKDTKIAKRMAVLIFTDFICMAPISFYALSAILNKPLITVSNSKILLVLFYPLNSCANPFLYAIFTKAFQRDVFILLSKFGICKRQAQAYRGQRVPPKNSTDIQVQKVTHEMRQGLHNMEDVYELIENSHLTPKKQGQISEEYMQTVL
Outline: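 Steps: seed 800 TSHR-HEK293 cells per well; add test compound and hold 30 min at ambient temperature; dispense cAMP-d2 then anti-cAMP cryptate; incubate 1 h at ambient; measure fluorescence intensity.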

[9] = biological target: Nuclear receptor subfamily 1 group I member 3 (Homo sapiens) (UniProt Q14994); experiment: qHTS assay to identify small molecule antagonists of the constitutive androstane receptor (CAR) signaling pathway (AID 1224838); note: nearly all actives have a fitted effect of over 40% in size; note: potency is the fitted concentration of half-maximal effect
Chain of Nuclear receptor subfamily 1 group I member 3 (Homo sapiens) (Q14994 whole entry, looked up): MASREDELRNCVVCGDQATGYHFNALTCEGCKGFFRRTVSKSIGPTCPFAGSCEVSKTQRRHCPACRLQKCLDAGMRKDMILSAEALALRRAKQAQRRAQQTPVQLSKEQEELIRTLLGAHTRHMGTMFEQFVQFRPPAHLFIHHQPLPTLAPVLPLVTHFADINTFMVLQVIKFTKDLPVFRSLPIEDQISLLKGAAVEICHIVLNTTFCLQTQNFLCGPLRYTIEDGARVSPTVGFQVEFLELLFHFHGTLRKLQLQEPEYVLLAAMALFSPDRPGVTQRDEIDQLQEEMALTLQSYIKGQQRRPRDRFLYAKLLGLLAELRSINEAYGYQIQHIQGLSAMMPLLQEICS
Outline: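 HepG2 cells stably co-transfected with hCAR and a CYP2B6-2.2kb luciferase reporter were seeded 4 h before compound addition at 15 concentrations. Cells were stimulated with 50 nM CITCO (final) for 24 h at 37 C; luciferase luminescence was then read.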

[10] = qHTS assay to identify small molecule antagonists of the estrogen related receptor signaling pathway with the pleiotropic PPARgamma coactivator (PGC) from Tox21 10K library - cell viability counter screen (AID 1224840; active = well fitted cell-killing curve with a large enough effect in the repeat runs, not every such curve was filed as active; note: nearly all actives have a fitted effect of over 40% in size; note: potency is the fitted concentration of half-maximal effect)
Outline: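 PGC/ERR cells were seeded at 2,000 cells/well and left 6 hours at 37 C/5% CO2 before pin-tool addition of compounds in DMSO. After 17.5 hours at 37 C, CellTiter-Fluor was added and fluorescence read 30 minutes later.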

[11] = qHTS assay to identify small molecule antagonists of the estrogen related receptor signaling pathway with the pleiotropic PPARgamma coactivator (PGC) from Tox21 10K library (AID 1224841; call rule not given here; note: actives are mostly falling curves and most rising ones were filed inactive; nearly all actives have a fitted effect of over 50% in size; note: potency is the fitted concentration of half-maximal effect)
Outline: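 PGC/ERR reporter cells were seeded at 2,000 cells/well and held 6 hours at 37 C/5% CO2 before pin-tool addition of compounds in DMSO. After 18 hours at 37 C, One-Glo was added and luminescence read after 30 minutes at room temperature.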

[12] = qHTS assay to identify small molecule agonists of the estrogen related receptor signaling pathway with the pleiotropic PPARgamma coactivator (PGC) from Tox21 10K library (AID 1224842); note: nearly all actives have a fitted effect of over 15% in size
Outline: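 PGC/ERR reporter cell line, 2,000 cells per well, incubated 6 h at 37 C before 23 nL compound in DMSO was added. After 18 h at 37 C, One-Glo luminescence read following 30 min at room temperature.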

[13] = biological target: Nuclear receptor subfamily 1 group I member 3 (Homo sapiens) (UniProt Q14994); experiment: qHTS assay to identify small molecule agonists of the constitutive androstane receptor (CAR) signaling pathway (AID 1224839); note: nearly all actives have a fitted effect of over 15% in size; note: potency is the fitted concentration of half-maximal effect
Outline: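 Compounds tested at 15 concentrations on HepG2 cells stably harbouring hCAR and CYP2B6-2.2kb reporter constructs, co-treated with PK11195 (0.75 uM final), 24 h at 37 C; luminescent reporter signal quantified.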

[14] = qHTS assay to identify small molecule agonists of the retinoic acid receptor (RAR) signaling pathway (AID 1159553)
Outline: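 C3RL4 cells carrying a RARE luciferase reporter were plated overnight at 37 C, then exposed to compounds in DMSO for 6 hr at 37 C and 5% CO2. Luminescence was read 30 min after luciferase reagent addition at room temperature.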

[15] = qHTS assay to identify small molecule antagonists of the estrogen related receptor (ERR) signaling pathway - cell viability counter screen (AID 1224818);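 note: series mostly up to about 46 µM; viability measured after 17.5 h of compound exposure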
Outline: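 ERR reporter cells plated 6 h at 37 C/5% CO2, then compounds in DMSO pin-transferred and incubated 17.5 h at 37 C. Viability read as CellTiter-Fluor fluorescence after 30 min at 37 C.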

[16] = qHTS assay to identify small molecule antagonists of the estrogen related receptor signaling pathway with the pleiotropic PPARgamma coactivator (PGC) cell viability counter screen (AID 1224822; note: series mostly up to about 46 µM)
Outline: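 PGC/ERR cells were seeded at 2,000 cells/well, rested 6 h at 37 C/5% CO2, then given compounds in DMSO by pin tool and incubated 17.5 h at 37 C. Viability came from CellTiter-Fluor fluorescence after 30 min.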

Measured: Potency

O=C(NC(=O)c1cc(F)c(F)cc1Cl)Nc1cc(F)ccc1N1CCC(C(=O)O)CC1
inactive: [1] | [2] | [3] | [4] | [5] | [6] | [7] | [8]

C[C@H](N)[C@H](O)c1ccc(O)c(O)c1
inactive: [1] | [2] | [3] | [4] | [5] | [6] | [7] | [9] | [10] | [11] | [12]

O=C1c2ccccc2C(=O)N1SC(Cl)(Cl)Cl
active: [2] 53.7 µM and 30.6 µM | [3] 17 µM and 15.4 µM | [4] 24 µM and 27.3 µM | [5] 15.7 µM and 20 µM | [6] 26.9 µM and 43.3 µM | [7] 24 µM and 19.3 µM | [9] 19.1 µM and 15.4 µM | [10] 26.9 µM and 24.3 µM | [11] 53.7 µM and 61.1 µM | [8] 19.1 µM and 12.2 µM
inactive: [1] | [13] | [12]

COC(=O)Cc1ccccc1
inactive: [1] | [2] | [3] | [4] | [5] | [6] | [7] | [9] | [13] | [10]

CCCN(CCOc1c(Cl)cc(Cl)cc1Cl)C(=O)n1ccnc1
inactive: [1] | [2] | [3] | [5] | [6] | [9] | [12]
active: [13] 54.5 µM | [11] 55.6 µM and 27.3 µM

CCNC(=O)NC(=O)/C(C#N)=N/OC
inactive: [1] | [2] | [14] | [4] | [5] | [6] | [7] | [9] | [10] | [11] | [12] | [8]

COc1ccc(C(O)(c2cncnc2)C2CC2)cc1 (stereo unspecified)
inactive: [1] | [2] | [3] | [4] | [5] | [6] | [7] | [9] | [13] | [10] | [11] | [12] | [8]

CCCCC(CC)COC(=O)c1c(Br)c(Br)c(Br)c(Br)c1C(=O)OCC(CC)CCCC (stereo unspecified)
inactive: [1] | [2] | [14] | [4] | [5] | [6] | [7] | [9] | [13] | [10]

O=C(O)CCCOc1ccc(Cl)cc1Cl
inactive: [1] | [2] | [14] | [15] | [16] | [4] | [6] | [7] | [9] | [13] | [8]

CC(C)c1ccc(NC(=O)N(C)C)cc1
inactive: [1] | [2] | [3] | [6] | [7] | [9] | [10] | [11] | [8]
active: [5] 71 µM | [13] 48.5 µM

C#CC(O)(C=CCl)CC (stereo unspecified)
inactive: [1] | [2] | [3] | [4] | [5] | [6] | [7] | [8]
